Source: PubChem BioAssay
Several values for one entry are separate records, joined by “and”; a condition that tells them apart may be missing. Equal values may be shown once. Activity calls are given as the source filed them. Unless noted, how the calls were made is not given here.

How the values were obtained:
[1] = liver-stage malaria parasite growth inhibition, primary screen, cell-based, HepG2, luciferase luminescence, HepG2 viability (AID 624349; in the data active means parasite load remaining mostly below about 12%, no sharp cut-off; inactive means mostly above about 10%;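 further: 100% = mean of DMSO negative control wells on the same plate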); conditions: P. berghei liver stage in HepG2, luciferase luminescence, concentration not given here; parasite load remaining: stronger effect = lower value; viability: measured here: HepG2 viability without parasites
[2] = Cy5 fluorescence interference with SSB-bound oligo, artefact control for HCV NS3 helicase inhibitor project, biochemical, NIH Clinical Collection, E. coli SSB (AID 743268)
[3] = test system: Hepatitis C virus NS3 helicase; assay: HCV NS3 helicase inhibitors, primary screen, biochemical, fluorescence polarization, NIH Clinical Collection (AID 743270); conditions: NS3 helicase binding to Cy5-dT15 DNA, stronger effect = higher value, concentration not given here
[4] = biological target: Single-stranded DNA-binding protein (Escherichia coli (strain K12)) (UniProt P0AGE0); assay: E. coli SSB displacement from DNA, counter-screen for HCV NS3 helicase inhibitor project, biochemical, fluorescence polarization, NIH Clinical Collection (AID 743271; in the data active means inhibition above about 28%); conditions: stronger effect = higher value, concentration not given here
[5] = fluorescence interference in NS3h assay format, artefact control for HCV NS3 helicase inhibitor project, biochemical, NIH Clinical Collection (AID 743272); conditions: fluorescence interference counterscreen, stronger effect = lower value;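 further: HCV NS3 helicase with a Cy5 labelled single stranded DNA probe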
[6] = test system: Neuropilin-2 / VEGF-C interaction (human); assay: inhibitors of NRP2–VEGF-C binding, biochemical, microplate binding format, z-score (AID 743281); conditions: microplate NRP2/VEGF-C binding assay; stronger effect = lower value
[7] = modulation of C. elegans fzo-1 (AID 1259413);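 further: fzo-1 mutant C. elegans worms in liquid wells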; conditions: C. elegans fzo-1 modulator screen, mean read-out; stronger effect = higher value
[8] = sensitizers of A549 cells to miR-34 induction, primary screen, imaging, A549 dox-inducible miR-34, nuclei and caspase counts (AID 1347080;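 active means compounds whose cell count with miR-34 switched on is under 0.7 times the count with it off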); conditions: A549 miR-34 inducible, Hoechst nuclei count, 48 h
[9] = viability rescue of complex I mutant cybrids, primary screen, cell-based, galactose medium, ATP luminescence (AID 1645843;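 active means z-score of at least 1.8 in each of two replicates, scored against plate mean and spread of sample wells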;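 further: positive z means more ATP and so rescue of galactose-driven cybrid death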); conditions: complex I mutant cybrid cells, 72 h, stronger effect = higher value
[10] = survival rescue of mitochondrial mutant cells in low glucose, primary screen, MELAS cybrids, Rieske KO mouse fibroblasts, CellTiter-Glo (AID 1508586;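 active means mean z-score across replicates of 1.96 or higher in either the MELAS or the Rieske mutant cell line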;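 further: z relative to plate mean and SD of compound and empty wells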)
[11] = stronger effect = lower value, cell number ratio, induced over uninduced
[12] = measured here: relative caspase fold change +Dox/-Dox
[13] = measured here: total cells with miR-34 induction, stronger effect = lower value
[14] = measured here: total cells without miR-34 induction

Compound | parasite load remaining [1] | viability [1] | fluorescence ratio [2] | inhibition [3] | inhibition [4] | fluorescence ratio [5] | outcome [6] | mean signal [7] | fold change [8, 11] | fold change [8, 12] | cell count [8, 13] | cell count [8, 14] | z-score [9] | z-score [6] | z-score ([10]; MELAS cybrid survival, CellTiter-Glo 48 h, stronger effect = higher value) | z-score ([10]; Rieske KO mouse fibroblast survival, CellTiter-Glo 72 h)
CC[C@]1(O)CC2CN(CCc3c([nH]c4ccccc34)[C@@](C(=O)OC)(c3cc4c(cc3OC)N(C=O)[C@H]3[C@@](O)(C(=O)OC)[C@H](OC(C)=O)[C@]5(CC)C=CCN6CC[C@]43[C@@H]65)C2)C1 (some centres undefined) | 70.4% (inactive) and 43.2% (inactive) | 103% and 123% | 0.94 (inactive) | -2.84% (inactive) | 0.39% (inactive) | 0.92 (inactive) | inactive | 261 (inactive) | 0.983 (inactive) | 2.57 | 1600 | 1630 | – | – | – | –
CCCN1CC(CSC)CC2c3cccc4[nH]cc(c34)CC21 (centres undefined) | – | – | – | – | – | – | inactive | 184 (inactive) | 0.922 (inactive) | 1.17 | 9040 | 9810 | -0.235 (inactive) | – | – | –
CN1CCN(c2nc3cc(C(F)(F)F)ccc3n3cccc23)CC1 | 58.1% (inactive) | 68% | 0.95 (inactive) | -10.7% (inactive) | 1.97% (inactive) | 0.95 (inactive) | – | 175 (inactive) | 1 (inactive) and 0.87 (inactive) | 1.47 and 0.615 | 7250 and 7950 | 7230 and 9140 | -0.85 (inactive) and -1.01 (inactive) | -0.53 (inactive) | – | –
CC1(C)O[C@@H]2C[C@H]3[C@@H]4C[C@H](F)C5=CC(=O)C=CC5(C)[C@H]4[C@@H](O)CC3(C)C2(C(=O)CO)O1 (some centres undefined) | – | – | – | – | – | – | – | 250 (inactive) | – | – | – | – | – | – | – | –
CN1CCN2c3ncccc3Cc3ccccc3C2C1 (centres undefined) | 85% (inactive) | 76.9% | 0.98 (inactive) | -1.97% (inactive) | -2.76% (inactive) | 0.93 (inactive) | – | 257 (inactive) | 0.923 (inactive) and 0.892 (inactive) and 0.933 (inactive) | 1.2 and 4.96 and 1.4 | 9270 and 8700 and 7820 | 10000 and 9750 and 8380 | 0.645 (inactive) and -0.265 (inactive) | -0.469 (inactive) | 0.00763 (inactive) and -0.808 (inactive) | 0.866 and 0.0762
CC(=O)OCC(=O)[C@@]1(O)CC[C@H]2[C@@H]3CCC4=CC(=O)CCC4(C)[C@H]3[C@@H](O)CC21C (some centres undefined) | – | – | – | – | – | – | – | 278 (inactive) | – | – | – | – | – | – | – | –
